# From the supplement of paper PMC10849652
# Of roughly 7,900 targets only a part is listed; those with a hit were picked by preference. About 0.6% of all pairs of compound and target were hits. A number with no mark means an inactive call.
# What was measured:
# Assay in all cases: log2 fold change, soluble protein after heating vs DMSO (PISA); higher = thermal stabilisation; K562 cells, 10 uM, 30 min; active = over 0.2 and 3.5 SD of the protein, either way, in both replicates (recomputed)
# [1] = compound: NC(=O)Nc1cc(-c2cccc(F)c2)sc1C(=O)N[C@H]1CCCNC1
# Outline: (§1)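 K562 cells at 2×10^6 cells/mL were exposed to 10 μM compound for 30 min, then aliquots were heated for 3 min across 48°C-58°C, pooled, and extracted in PBS containing 0.5% NP-40 at 4°C. The supernatant after 21,000xg for 90 min was taken as soluble protein and measured by TMTpro 16plex LC-MS/MS with channel sums equalised. Thermal stability is reported relative to control samples, with values from duplicates. Fold changes are given on a log2 scale.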
# [2] = compound: NC(=O)c1cnc(N[C@@H]2CCCC[C@@H]2N)nc1Nc1cccc(-n2nccn2)c1
# Outline: as §1
# [3] = compound: NC1(c2ccc(-c3nc4ccn5c(=O)[nH]nc5c4cc3-c3ccccc3)cc2)CCC1
# Outline: as §1
# [4] = compound: NCC(=O)Nc1ccc(-n2nc(C(F)(F)F)cc2-c2ccc3c(ccc4ccccc43)c2)cc1
# Outline: as §1
# entinostat = compound: Nc1ccccc1NC(=O)c1ccc(CNC(=O)OCc2cccnc2)cc1 [entinostat]
# Outline: as §1
# vorinostat = compound: O=C(CCCCCCC(=O)Nc1ccccc1)NO [vorinostat]
# Outline: as §1
# citarinostat = compound: O=C(CCCCCCNC(=O)c1cnc(N(c2ccccc2)c2ccccc2Cl)nc1)NO [citarinostat]
# Outline: as §1
# silmitasertib = compound: O=C(O)c1ccc2c(c1)nc(Nc1cccc(Cl)c1)c1ccncc12 [silmitasertib]
# Outline: as §1
# [5] = compound: O=C1NC(=O)C(c2cnc3ccccn23)=C1c1cn2c3c(cc(F)cc13)CN(C(=O)N1CCCCC1)CC2
# Outline: as §1
# [6] = compound: c1cc(OCCN2CCCCC2)cc(-c2n[nH]c3ccc(-c4nnc[nH]4)cc23)c1
# Outline: as §1
# Chain of UniProt Q15642 (Q15642 whole entry, looked up): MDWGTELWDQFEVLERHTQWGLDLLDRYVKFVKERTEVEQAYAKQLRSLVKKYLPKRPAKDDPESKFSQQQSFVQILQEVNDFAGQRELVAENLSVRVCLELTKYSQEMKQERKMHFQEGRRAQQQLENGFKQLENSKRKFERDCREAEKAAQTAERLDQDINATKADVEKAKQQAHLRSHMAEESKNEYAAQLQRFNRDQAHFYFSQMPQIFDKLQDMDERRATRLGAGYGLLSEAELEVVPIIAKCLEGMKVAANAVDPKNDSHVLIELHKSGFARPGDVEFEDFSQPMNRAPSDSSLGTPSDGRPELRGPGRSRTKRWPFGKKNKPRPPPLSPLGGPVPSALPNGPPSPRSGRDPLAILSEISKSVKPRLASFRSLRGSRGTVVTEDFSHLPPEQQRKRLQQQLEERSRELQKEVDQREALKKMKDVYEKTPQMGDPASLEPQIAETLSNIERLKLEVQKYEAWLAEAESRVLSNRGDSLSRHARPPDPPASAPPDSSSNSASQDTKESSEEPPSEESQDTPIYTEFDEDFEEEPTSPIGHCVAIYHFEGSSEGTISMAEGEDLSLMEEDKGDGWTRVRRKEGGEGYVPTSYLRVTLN
# Chain of UniProt Q99757 (Q99757 whole entry, looked up): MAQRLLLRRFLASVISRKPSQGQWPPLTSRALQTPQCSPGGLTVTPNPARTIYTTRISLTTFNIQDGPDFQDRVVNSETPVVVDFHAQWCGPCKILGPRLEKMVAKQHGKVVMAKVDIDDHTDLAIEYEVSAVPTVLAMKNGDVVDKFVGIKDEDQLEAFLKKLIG
# Chain of UniProt Q9Y4E6 (Q9Y4E6 whole entry, looked up): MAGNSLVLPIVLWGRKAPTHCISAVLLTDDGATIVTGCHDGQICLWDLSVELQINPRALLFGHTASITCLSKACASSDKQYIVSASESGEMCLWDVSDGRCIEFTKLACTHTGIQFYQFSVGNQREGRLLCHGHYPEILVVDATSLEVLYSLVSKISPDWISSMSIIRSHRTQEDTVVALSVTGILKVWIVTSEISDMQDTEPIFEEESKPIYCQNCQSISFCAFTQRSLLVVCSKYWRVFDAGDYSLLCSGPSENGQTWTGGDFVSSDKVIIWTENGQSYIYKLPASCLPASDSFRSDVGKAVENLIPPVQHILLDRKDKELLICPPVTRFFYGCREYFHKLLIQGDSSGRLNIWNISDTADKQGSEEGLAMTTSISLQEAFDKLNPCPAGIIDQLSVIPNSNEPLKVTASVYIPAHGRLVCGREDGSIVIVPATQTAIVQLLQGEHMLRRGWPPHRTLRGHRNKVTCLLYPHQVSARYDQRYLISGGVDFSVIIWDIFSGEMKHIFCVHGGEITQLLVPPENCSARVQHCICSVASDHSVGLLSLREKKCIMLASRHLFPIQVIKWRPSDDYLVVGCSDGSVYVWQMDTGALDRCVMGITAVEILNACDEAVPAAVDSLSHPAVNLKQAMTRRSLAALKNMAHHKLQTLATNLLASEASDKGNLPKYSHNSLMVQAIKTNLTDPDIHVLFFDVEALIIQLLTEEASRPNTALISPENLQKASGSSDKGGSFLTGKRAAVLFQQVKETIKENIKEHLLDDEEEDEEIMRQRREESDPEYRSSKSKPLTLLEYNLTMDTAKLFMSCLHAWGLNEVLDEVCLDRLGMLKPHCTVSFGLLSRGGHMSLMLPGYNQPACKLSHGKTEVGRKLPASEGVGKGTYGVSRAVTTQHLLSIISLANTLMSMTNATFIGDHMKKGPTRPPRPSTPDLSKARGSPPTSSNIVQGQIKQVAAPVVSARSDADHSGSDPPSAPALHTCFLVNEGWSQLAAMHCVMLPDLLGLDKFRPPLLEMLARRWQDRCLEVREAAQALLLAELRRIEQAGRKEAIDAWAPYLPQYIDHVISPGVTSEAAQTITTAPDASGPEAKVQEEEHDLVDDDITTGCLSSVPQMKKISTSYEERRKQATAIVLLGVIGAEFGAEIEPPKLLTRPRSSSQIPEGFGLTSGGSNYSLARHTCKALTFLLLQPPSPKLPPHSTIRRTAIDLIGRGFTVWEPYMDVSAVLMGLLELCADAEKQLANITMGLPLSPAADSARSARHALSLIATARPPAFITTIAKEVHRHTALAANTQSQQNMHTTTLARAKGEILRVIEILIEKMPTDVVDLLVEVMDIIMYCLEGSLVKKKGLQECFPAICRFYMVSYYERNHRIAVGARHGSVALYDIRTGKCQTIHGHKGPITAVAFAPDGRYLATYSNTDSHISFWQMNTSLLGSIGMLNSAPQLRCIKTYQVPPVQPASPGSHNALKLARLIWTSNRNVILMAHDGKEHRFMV
# Chain of UniProt Q53S58 (Q53S58 whole entry, looked up): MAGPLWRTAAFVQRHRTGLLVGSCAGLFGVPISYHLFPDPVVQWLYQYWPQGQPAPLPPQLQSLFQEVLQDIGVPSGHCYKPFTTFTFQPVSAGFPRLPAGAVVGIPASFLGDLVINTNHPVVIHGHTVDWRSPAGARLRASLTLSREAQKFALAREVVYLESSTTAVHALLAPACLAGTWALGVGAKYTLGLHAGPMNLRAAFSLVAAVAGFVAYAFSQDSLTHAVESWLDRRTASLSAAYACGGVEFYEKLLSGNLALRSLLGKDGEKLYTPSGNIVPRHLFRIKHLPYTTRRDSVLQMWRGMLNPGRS
# Chain of UniProt Q99816 (Q99816 whole entry, looked up): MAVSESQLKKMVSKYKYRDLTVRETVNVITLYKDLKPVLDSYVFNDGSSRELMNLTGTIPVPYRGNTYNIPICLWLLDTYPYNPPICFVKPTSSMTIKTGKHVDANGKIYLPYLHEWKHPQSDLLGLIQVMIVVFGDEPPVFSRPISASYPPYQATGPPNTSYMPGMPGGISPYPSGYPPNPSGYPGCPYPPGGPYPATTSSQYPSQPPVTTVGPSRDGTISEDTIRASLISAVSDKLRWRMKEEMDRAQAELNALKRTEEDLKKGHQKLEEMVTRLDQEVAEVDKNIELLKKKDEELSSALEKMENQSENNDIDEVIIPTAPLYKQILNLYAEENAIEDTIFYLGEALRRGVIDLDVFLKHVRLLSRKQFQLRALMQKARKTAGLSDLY
# Chain of UniProt Q9NQZ2 (Q9NQZ2 whole entry, looked up): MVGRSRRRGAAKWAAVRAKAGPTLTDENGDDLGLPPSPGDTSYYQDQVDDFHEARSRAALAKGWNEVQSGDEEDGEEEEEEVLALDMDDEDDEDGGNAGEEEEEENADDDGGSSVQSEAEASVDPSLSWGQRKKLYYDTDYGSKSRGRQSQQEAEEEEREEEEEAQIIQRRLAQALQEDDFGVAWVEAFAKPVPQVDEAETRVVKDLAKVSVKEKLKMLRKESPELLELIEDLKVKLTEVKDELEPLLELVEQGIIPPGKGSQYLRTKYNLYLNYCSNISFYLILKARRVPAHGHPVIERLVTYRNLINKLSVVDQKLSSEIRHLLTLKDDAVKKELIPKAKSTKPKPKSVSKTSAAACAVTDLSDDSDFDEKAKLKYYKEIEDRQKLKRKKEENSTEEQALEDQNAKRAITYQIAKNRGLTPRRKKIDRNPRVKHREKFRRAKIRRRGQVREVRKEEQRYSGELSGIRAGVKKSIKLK
# Chain of UniProt Q9Y6I4 (Q9Y6I4 whole entry, looked up): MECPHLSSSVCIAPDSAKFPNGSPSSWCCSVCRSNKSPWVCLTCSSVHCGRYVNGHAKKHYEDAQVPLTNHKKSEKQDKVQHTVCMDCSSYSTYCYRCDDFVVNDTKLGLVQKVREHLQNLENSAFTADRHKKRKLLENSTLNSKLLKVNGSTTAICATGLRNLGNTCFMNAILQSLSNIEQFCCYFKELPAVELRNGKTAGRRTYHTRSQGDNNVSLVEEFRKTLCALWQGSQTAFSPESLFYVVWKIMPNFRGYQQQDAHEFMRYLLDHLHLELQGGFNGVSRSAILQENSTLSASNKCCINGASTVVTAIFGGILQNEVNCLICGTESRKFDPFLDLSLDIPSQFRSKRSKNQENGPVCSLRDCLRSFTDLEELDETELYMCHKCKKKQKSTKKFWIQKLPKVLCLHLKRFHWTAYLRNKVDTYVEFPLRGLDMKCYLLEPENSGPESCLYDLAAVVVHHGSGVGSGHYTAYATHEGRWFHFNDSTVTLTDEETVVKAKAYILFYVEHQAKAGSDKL
# Chain of UniProt P02585 (P02585 whole entry, looked up): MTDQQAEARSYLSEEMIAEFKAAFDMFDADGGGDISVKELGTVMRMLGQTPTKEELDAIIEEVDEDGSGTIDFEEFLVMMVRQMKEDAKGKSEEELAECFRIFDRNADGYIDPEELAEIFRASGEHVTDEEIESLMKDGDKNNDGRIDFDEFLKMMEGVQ
# Chain of UniProt Q8N4H5 (Q8N4H5 whole entry, looked up): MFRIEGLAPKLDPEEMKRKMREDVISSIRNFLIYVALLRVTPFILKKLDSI
# Chain of UniProt A6NHL2 (A6NHL2 whole entry, looked up): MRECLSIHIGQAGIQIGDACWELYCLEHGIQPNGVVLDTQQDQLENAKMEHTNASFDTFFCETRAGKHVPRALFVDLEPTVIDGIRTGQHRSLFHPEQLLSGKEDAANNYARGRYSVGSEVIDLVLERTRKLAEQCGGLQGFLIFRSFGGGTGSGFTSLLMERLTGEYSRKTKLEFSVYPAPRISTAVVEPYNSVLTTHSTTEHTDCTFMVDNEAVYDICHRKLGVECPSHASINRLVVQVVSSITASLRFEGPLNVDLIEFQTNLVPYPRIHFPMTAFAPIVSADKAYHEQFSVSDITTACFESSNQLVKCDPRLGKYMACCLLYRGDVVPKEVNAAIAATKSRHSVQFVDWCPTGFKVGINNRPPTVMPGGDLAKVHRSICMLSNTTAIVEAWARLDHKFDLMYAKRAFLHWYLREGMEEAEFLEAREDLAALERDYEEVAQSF
# Chain of UniProt Q01081 (Q01081 whole entry, looked up): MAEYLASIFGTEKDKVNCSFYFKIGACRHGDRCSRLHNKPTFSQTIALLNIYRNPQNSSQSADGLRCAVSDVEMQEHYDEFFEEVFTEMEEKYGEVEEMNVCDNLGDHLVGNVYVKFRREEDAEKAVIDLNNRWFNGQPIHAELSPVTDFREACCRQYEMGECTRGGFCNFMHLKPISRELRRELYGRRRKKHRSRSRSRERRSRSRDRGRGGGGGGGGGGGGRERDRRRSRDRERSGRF
Target,log2 fold change [1],log2 fold change [2],log2 fold change [3],log2 fold change [4],log2 fold change (entinostat),log2 fold change (vorinostat),log2 fold change (citarinostat),log2 fold change (silmitasertib),log2 fold change [5],log2 fold change [6]
WDR7 (UniProt Q9Y4E6),-0.227,-0.017,0.104,-0.019,0.008,0.036,-0.125,0.032,0.119,-0.088
UPF3B (UniProt Q9BZI7),0.092,0.11,0.315,0.096,-0.079,0,-0.125,0.149,0.245,-0.278
TMEM223 (UniProt A0PJW6),-0.087,-0.14,-0.1,0.071,-0.02,0.096,-0.031,0.019,0.05,-0.036
TUBAL3 (UniProt A6NHL2),0,-0.082,-0.006,0.031,0.061,0.037,-0.06,0.087,0.059,-0.291
XPO1 (UniProt O14980),0.034,-0.056,-0.249 (active),-0.026,0.082,0.052,0.092,0.025,0.009,-0.054
VTI1A (UniProt Q96AJ9),-0.07,0.014,-0.125,-0.014,-0.009,0.028,-0.016,0.051,-0.01,-0.039
TNFAIP8 isoform 4 (UniProt O95379),-0.032,-0.091,-0.061,0.029,0.018,0.207 (active),0.012,0.147,-0.073,0.087
XPOT (UniProt O43592),-0.04,-0.103,-0.241,-0.061,0.063,0.031,0.069,0.134,0.057,-0.047
TSG101 (UniProt Q99816),-0.02,-0.082,-0.157,-0.033,0.038,-0.007,0.053,0.025,-0.103,0.025
USP34 (UniProt Q70CQ2),0.012,-0.08,-0.131,-0.02,0.024,0.118,0.123,0.045,-0.008,-0.074
TMEM177 (UniProt Q53S58),-0.014,-0.008,-0.043,0.347 (active),-0.021,-0.048,0.068,-0.019,0.048,-0.042
TNPO1 (UniProt Q92973),0.003,-0.039,-0.157,-0.06,0.044,0.051,0.033,0.025,-0.021,-0.066
TXN2 (UniProt Q99757),-0.039,-0.009,0.088,0.049,0.023,-0.072,0.054,-0.072,-0.09,-0.036
TNNC2 (UniProt P02585),-0.003,0.006,-0.028,0.028,-0.025,-0.101,0.048,-0.026,-0.033,-0.003
USP3 (UniProt Q9Y6I4),0.039,0.016,-0.218,-0.115,-0.037,0.092,0.102,0.019,-0.066,-0.014
UBA6,-0.048,-0.065,-0.14,-0.047,0.05,0.011,0.052,-0.004,-0.046,-0.004
USP9X (UniProt Q93008),0,-0.062,-0.174,-0.041,0.037,0.06,0.032,0.017,-0.015,-0.056
TXNIP (UniProt Q9H3M7),0.091,-0.024,0.19,0.007,-0.009,0.018,0.071,0.115,-0.079,0.005
TOMM5 isoform 2 (UniProt Q8N4H5),-0.053,0.002,-0.083,0.084,0.067,-0.117,0.039,-0.043,-0.158,0.099
U2AF1 isoform 2 (UniProt Q01081),-0.174,-0.017,0.058,-0.096,-0.013,-0.021,0.039,-0.034,-0.039,-0.093
TRAPPC11 (UniProt Q7Z392),-0.033,-0.11,-0.187,0.007,0.011,0.012,-0.006,0.044,-0.036,-0.053
TRIP10 (UniProt Q15642),-0.003,-0.055,-0.129,-0.011,0.019,-0.063,0,0.046,-0.207,-0.014
UBAP2L isoform 5 (UniProt Q14157),0.017,-0.004,-0.013,0.001,-0.016,-0.016,0.013,-0.007,-0.029,0.023
UTP3 (UniProt Q9NQZ2),0.093,0.074,0.286,0.087,-0.019,-0.06,-0.107,0.095,0.103,-0.41
WBP4 (UniProt O75554),0.28 (active),0.079,0.006,0.111,0.058,0.098,0.055,-0.026,0,-0.007
TNFRSF10A (UniProt O00220),-0.097,-0.019,0.06,0.029,-0.202,-0.178,-0.011,0.028,-0.069,-0.07
U2AF2 (UniProt P26368),-0.125,-0.021,0.033,-0.051,-0.031,-0.129,-0.014,-0.049,0.113,-0.09
